Screen size: about 53,000 sequences; about 3,700 (7%) were called active.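 Rule for the calls: active = gene knockdowns whose robust z-score for IL-1 alpha signal is at least 2 or at most -2, so actives lie on both sides; inactive = the rest.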 The sample as a whole holds a higher share of actives than the screen did.
Experiment: Components of the Cytosolic LPS Sensing Pathway: Gene Identification via Genome-wide siRNA Screen;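 note: robust z of the log signal after scaling to non-targeting control siRNA wells of the plate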
Details: RAW264.7 macrophages, IL-1a HTRF, actives lie on both sides, screened at 100 nM (by protocol), cells primed 5 h with Pam3CSK4 first
Outline: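 Read-out: IL-1a HTRF on supernatant, divided by plate negative-control median ×100, log-transformed and converted to robust z-score. Cells were RAW264.7 given 100 nM siRNA, Pam3CSK4-primed 5 hours, then LipidA-transfected 24 hour.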

z-score, inactive:
GGCUGUAUCCUGACAGCAATT against Olfr231 0.213
GCUUAUGUUGUUGUGCAUUTT against Zfyve21 0.362
GGUCGUCGUGAGAUCUUAUTT against Prlhr -0.342
GGAUGAAAGUCCAACCACATT against Tulp2 -0.17
GGAGACGAGAAACAAACCCTT against Diaph2 1.68
GGGAAUCAUGAUAUGUUUCTT against Tmem186 -0.217
CCCUCAGAUUCAAAAAGUGTT against Krt1 0.233
GGAUGUUACGAAGAAGAUUTT against Ash1l -0.664
GGAACUAUUUUUUACCCAATT against Dclre1a -0.497
GGUGAGGAGGAAAUCCUGCTT against Rdh10 -1.21
GGUCAAGUCACUGGUGACGTT against Fabp3 -1.73
GGAAUUGUAGAAAGUGUUGTT against Adh4 1.66
GGACCAGAGGAGAUUUCAATT against Ern2 1.56
GGAGAUUGAAGAGCUCCGATT against Cabp1 -0.0021
GCGAUACCGUGCCAUGUUUTT against Dohh -1.21
GGGCAAGGAGACAGAAUUCTT against Fgf18 0.927
GGGUUCCAGUUUGUUUCCUTT against Cnbp -0.901
GGACAAUGAAGGAAUUGAUTT against Mdm4 -0.579
GGUUUUGGAAAAAGUGGAUTT against Chp1 -0.867
UUUAUACUUCCCUGAUUUUTT against Olfr943 -0.409
GCGAGUGCUAACAUGAAAGTT against Sar1a -0.0783
CGUUUGACCAAAACAGAAUTT against Fbxw10 0.709
GGUCUUCGAAACACAGCUGTT against Exoc3l2 -0.402
GGCAACAAUAGUUCAGAAGTT against Rps6ka5 1.5
GGUCUAUGAAGAGAAGACUTT against Mtres1 0.8
GGGUGAUAAAUGUUUGAAUTT against Vmn1r45 0.338
CGAACGGAAAAAUGGAAGUTT against Mrtfb 0.784
CGAACAUUCCUUCCAUAACTT against Kcnd3 0.609
CCCGUAACCAUUUACUGGUTT against Tyro3 0.85
GCCCUAUCUACGAUGAAAATT against Scamp2 -0.197
GGAUAACGUAAUGAAGAUCTT against Fgfr1 -0.866
CCGAAAAUGUGGUAAAGUATT against Smg1 0.948
GGAGAGUCCAUACCAGAACTT against C1qa 0.0536
CCAAUGGCGAGACAACUACTT against Aldoa 0.182
GGAACAAAUUCUGGAGUUGTT against Zfp287 0.791
CGAGAAGAACUGUGUAAAGTT against Vldlr -0.184
CGUAGCUAAUCCGUAAAAGTT against 1700120K04Rik -1.93
GGACAUGGUCCUUCCUAAATT against Arl8b 0.944
GGUGGAGUUAACGAGAAACTT against Ccn1 0.69
GCACCAGCUCUAAUUCAGATT against Herpud2 1.48
GGCAAAACAACUUUAUUCCTT against Ucp2 1.14
GGCUUUUUGCUUCACUACUTT against Slco4c1 1.06
CGAACAGUGCUUCGUAUGUTT against Lims1 -1.04
GGUUAAAAUUGGCUAAAUGTT against Sertm1 1.5
CCAACCUAUAAGUUAAUGATT against Mrps22 -0.735
GGCUAUCCUCUUUUACCAUTT against Dele1 -0.374
CGUUAAUUGCCCUCAAAGATT against Spon1 1.03
GGUUGUCGUCAACAAGAGCTT against Krt72 1.96
CCCUCAAUCUAACAGUGCATT against Dsg1b 0.75
GGCUUAUGUCACCAACUUGTT against Pxdc1 -0.533
CCGUGGACUAUAACAACUCTT against Mgat5b 1.61
CCUCAUGGAUGUUCGUAGATT against P2ry10 0.452
AGCCGAUCCUGUGCCUGUUTT against Dnph1 0.592
GGUGCAGAGAAGAACAAGATT against Inpp1 -0.993
GGAUUUGUUUUCACCAAGATT against Dmd 0.3
GGCCAUCUCCUUCAACUAUTT against Ugt2a1 1.24
GCCAGAUCCCUGGAAUGUATT against Ece2 -0.632
GGUGAUGUAUAUUGAGUCUTT against Sdcbp2 0.149
GGCUAUCUUUUCAGCUUUATT against Sox30 0.212
GGAAGUAUCGAGAUUCAUGTT against Pitpnm3 0.0165
GGGUAUUUUCACUGAAAGUTT against Ltbp3 0.431
GGCCAUUCACGUUUUACUCTT against Ric8b -1.02
GGGACAUUUCUAUUAGAAUTT against Snx24 -0.95
GGGACAACACUCUUUUACUTT against Nab2 0.696
GGUUUGUAGAGGCAUCAAGTT against Snph -0.13
GCAGUCGCUUUGUUUUAUATT against Olfr1204 -0.225
GGAGAAAAGCAAUAAUGAATT against Klf12 -1.07
GGACAGAUCUUUGAAGCAGTT against Vps18 -1.7
GCACUUCUUUGUGCAAAGCTT against Shfl -0.311
GGAAAAAAGAGAGGUCAGATT against Meox1 -1.02
CGAAAAGGUGGACUUUUAGTT against Rnf4 -0.545
GUAUUGUCAUCAUCAUUUCTT against Olfr910 0.115
GGACCUAUGCAGCACUAAATT against Ppp1r11 1.73
GCAGAUCAAUGGAUUCACCTT against Olfr57 -1.51
CCAUGAAUAGCAUCUUUGCTT against Adamtsl2 -0.25
CCUUGGAGAGAGAAGACAUTT against Rpp38 0.292
GGGCAGAUCCUAAUAAGCATT against Irs3 -1.21
CCCACAAAUUAAAGUCCGCTT against Cldn16 0.926
GGAGUUCAAGACGGAGAAGTT against Gpr27 0.000428
GGUGAUGUAUGUUACGCUGTT against Srsf1 -0.00436
GCAGAAUGUCACUAAGUGCTT against Sdcbp2 0.271
CGAAAUUGAUUCUAUCUGCTT against Katnal1 -0.59
GGCAGAGCCUGGAUUUAUCTT against 2610524H06Rik -0.582
CCAGCUAAACUCUGUAAAATT against Zfp639 -0.113
CCCUUUCCUAUGCAUUUGCTT against Olfr851 0.97
GCUAUAGACAAGGAGAGUATT against Galnt6 0.62
CAUGAACGUGGGUAAAACGTT against Rab20 -0.878

z-score, active:
UCUUACACUUCGUGUUCCATT against Gpr6 3.12
CCCGGAAACAACACAUUGCTT against Tyrobp 2.88
GCGGGAGAAGCUAAUGAAATT against Ndufs5 2.21
CCCAGUUCUGUCCUACUUATT against Efcab6 -2.79
GGGCUAUUAAAUGAUUUCATT against Pax1 5
GGCUAAAACACUUAUCAAUTT against Poteg -2.32
GGAGGAAAAUGAUGGAGAGTT against Lysmd1 2.28
GGCUCAAUAAAAUGAAGUGTT against Elovl2 2.03
GCUGGAAGCAUUUGUUUUUTT against Uap1 2.19
GGAUUCAGAAGCAGCAACATT against Nr1h2 -2.29
CGGUACAUCAUUGCUGUCATT against Slc17a8 -2.22
CGGAGUCUUCUUCUCACCUTT against A630001O12Rik -2.82
GGAUCUUUACUGCUUUGUGTT against Picalm 2.42
GGACGAAUUUCUUACAGUATT against Mterf4 2.2
UCACAGUCAUCAUUGUUUCTT against Olfr825 -2.83
CCAUGGACCAAAUGAAGUUTT against Cd44 2.59
GGAGGGAAUGAAAAGUCAATT against Stard7 2.09
GGAUGAAGGAACUAAAUAUTT against Cog3 -2.15
GGCAUUUAGUAAAACCCUUTT against Rnf144a -2.43
GGCAAUUCUUAACCUGUCCTT against Tacc1 -2.75
